PubChem BioAssay AID463173 (ICCB-Longwood Screening Facility, Harvard Medical School, 2010)
Screen size: about 52,000 compounds; about 4,300 (8.3%) were called active. Shown is part of a subset that was picked to be rich in actives. Values without a mark were called inactive. No stated cut-off is given here; in the data, active means survival mostly below about 52% (no sharp cut-off); inactive means mostly above about 56%.

System: DeltatarO mutant
Experiment: growth inhibition of S. aureus wild type versus tarO mutant, primary screen, teichoic acid synthesis inhibitors, RN4220, OD600 (AID 463173)
Conditions: OD600, 18 h, stronger effect = lower value, screened at 18.75 µg/mL (by protocol)

In order of rising survival:
1. Cc1ccc(C(=O)c2cn(Cc3ccc(Cl)cc3)c3nc(C)ccc3c2=O)cc1  34%
2. Cc1ccc(C(=O)c2cn(Cc3cccc(C)c3)c3nc(C)ccc3c2=O)cc1  54%
3. Cn1nc(C(=O)N2CCN(c3ccccc3F)CC2)c2c1-c1ccccc1S(=O)(=O)C2  60%
4. COc1ccccc1N1CCN(C(=O)c2nn(C)c3c2CS(=O)(=O)c2ccccc2-3)CC1  61%
5. CCc1ccc(S(=O)(=O)Nc2cc3c(cc2C)n(C)c(=O)c(=O)n3C)cc1  64%
6. Cc1ccc(C)c(N2CCN(C(=O)c3cc(S(=O)(=O)N4CCCC4)cn3C)CC2)c1  64%
7. CCN1CCC(N(Cc2cccc(OC)c2)C(=O)Nc2ccc(C)cc2Cl)CC1  66%
8. Cn1c(=O)c(=O)n(C)c2cc(N3CCOCC3)c(NS(=O)(=O)c3ccc(F)c(Cl)c3)cc21  67%
9. O=C(CSc1cn(CC(=O)N2CCCCC2)c2ccccc12)NCc1ccc(F)cc1  70%
10. O=C(Nc1ccc(CN2CCCCC2)cc1)c1cccnc1Cl  71%
11. O=C(CSc1ncn[nH]1)N1CCOCC1  73%
12. Cn1c(=O)n(C)c2cc(N3CCOCC3)c(NS(=O)(=O)c3ccc(Cl)cc3)cc21  75%
13. CCc1ccc(-c2nc(SCC(=O)NCCOC)c(-c3ccc(C)cc3)[nH]2)cc1  76%
14. Cc1nn(CCCC(=O)NCc2ccccc2)c(=O)c2cc3sccc3n12  76%
15. CC(C)Cc1ccc(S(=O)(=O)Nc2cc3c(cc2N2CCOCC2)n(C)c(=O)c(=O)n3C)cc1  79%
16. CN(c1ccc(F)cc1)S(=O)(=O)N1CCCC(C(=O)NCc2ccccc2Cl)C1 (centres undefined)  81%
17. Cc1ccc(NC(=O)[C@H](Cc2ccccc2)N2Cc3ccccc3C2=O)cc1  81%
18. Cc1ccc2c(=O)c(C(=O)c3ccc(F)cc3)cn(CC(=O)NCc3ccccc3)c2n1  82%
19. COc1cc(-c2nnc(SCC(=O)Oc3ccccc3Cl)o2)cc(OC)c1OC  84%
20. COc1cccc(CN2CCc3nc(N4CCN(C)CC4)ncc3C2)c1  84%
21. COc1cccc(-c2nnc3n(Cc4ccc(F)cc4)c(=O)c4ccccc4n23)c1  84%
22. Cc1ccc(C(=O)c2cn(Cc3ccc(F)cc3)c3nc(C)ccc3c2=O)cc1  85%
23. Cc1cc(N2CCC(C(=O)Nc3ccc(F)cc3F)CC2)n2nc(C)c(-c3ccc(Cl)cc3)c2n1  86%
24. Cc1ccc(CCNC(=O)CCCn2nc(C)c3c(C)n(-c4ccccc4)nc3c2=O)cc1  87%
25. N#CCNC(=O)c1cccc(I)c1  89%
26. Cc1ccc(S(=O)(=O)Nc2cc3c(cc2N2CCOCC2)n(C)c(=O)n3C)cc1  90%
27. COc1ccccc1CNC(=O)CCC1N=C2c3ccccc3N=C(SCC(=O)NCCc3ccc(OC)c(OC)c3)N2C1=O (centres undefined)  92%
28. Cn1c(=O)n(C)c2cc(NC(=O)C(F)(F)F)ccc21  94%
29. CCN1CCC(N(Cc2ccc3c(c2)OCO3)C(=O)Nc2cccc(C)c2C)CC1  94%
30. COc1ccc2c(c1)c(=O)c(S(=O)(=O)c1ccccc1)cn2CC(=O)Nc1ccc(C)c(Cl)c1  97%
31. CCc1ccc(C(=O)c2cn(CC(=O)NCc3ccc(C)cc3)c3nc(C)ccc3c2=O)cc1  98%
32. Cc1c(Cl)cccc1NC(=O)c1cc(S(=O)(=O)N2CCCCC2)cn1C  99%
33. COc1ccc(NC(=O)CCc2c(C)nc3c(c2C)c(=O)n(C)c(=O)n3C)c(OC)c1  100%
34. COCCN1C(=O)C(=O)/C(=C(/O)c2ccccc2)C1c1ccccc1 (centres undefined)  102%
35. Cc1cc2c(cc1NS(=O)(=O)c1ccc(Br)cc1)n(C)c(=O)c(=O)n2C  109%
36. Cc1ccc(NC(=O)C2CCN(S(=O)(=O)c3ccc4c(c3)CCCC(=O)N4)CC2)cc1N(C)C  120%

For `Cc1ccc(Cl)cc1N1CCN(C(=O)c2nn(C)c3c2CS(=O)(=O)c2ccccc2-3)CC1`, the survival was 58% (active).
In the case of `Cc1ccc(S(=O)(=O)Nc2cc3c(cc2C)n(C)c(=O)c(=O)n3C)cc1`, the survival was -2% (active).
`Cn1c(=O)c(=O)n(C)c2cc(N3CCOCC3)c(NS(=O)(=O)c3ccc(Cl)cc3)cc21` was tested, and the survival was -1% (active).
With `CCc1ccc(S(=O)(=O)Nc2cc3c(cc2N2CCOCC2)n(C)c(=O)c(=O)n3C)cc1` the survival was 6% (active).
For `CCN1CCC(N(Cc2cccc(OC)c2)C(=O)Nc2cccc(C)c2C)CC1`, the survival was 20% (active).
For `Cc1ccc(Cn2cc(C(=O)c3ccc(C)cc3)c(=O)c3ccc(C)nc32)cc1`, the survival was 24% (active).
With `Cc1ccc(CNC(=O)Cn2cc(C(=O)c3ccc(F)cc3)c(=O)c3ccc(C)nc32)cc1` the survival was 52% (active).
`Cc1ccc(C(=O)c2cn(Cc3cccc(Cl)c3)c3nc(C)ccc3c2=O)cc1` was tested, and the survival was 60% (active).
